HP1b chromo inh: HTS for Inhibitors of HP1-beta Chromodomain Interactions with Methylated Histone Tails; Chromobox protein homolog 1 (Homo sapiens), P83916; AlphaScreen HP1-beta / biotin-H3K9me3 peptide binding; Potency, µM (titrated, usually from 114 µM), for the others: top-dose activity change, negative = inhibition, actives largely listed as inhibitors; hit rate 0.56% among 390,000; further: nearly all actives have a fitted effect of over 70% in size
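Compound inhibition of the preformed complex between 50 nM HP1-beta and 50 nM biotinylated H3K9me3 peptide was read by AlphaScreen. Buffer was PBS pH 7.4 with 0.01% Tween-20. Incubations ran 30 min at room temperature, with 10 ug/mL donor/acceptor beads.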
Sfp PPTase inh: qHTS Assay for Inhibitors of Bacillus subtilis Sfp phosphopantetheinyl transferase (PPTase) | 4'-phosphopantetheinyl transferase ffp (Bacillus subtilis), Q9F4F7 | Biochemical Sfp PPTase activity, qHTS | Potency, µM, inactives show largest response in the series, negative = inhibition, usual class: inhibitors | hit rate 3.5% among 310,000 | AID 1490, 2009;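 further: the enzyme is Sfp with the accession as filed and its product quenches rhodamine fluorescence; 0% = enzyme reaction without inhibitor and -100% = no enzyme wells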
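Buffer: 50 mM Hepes-Na pH 7.6, 10 mM MgCl2, 0.01% Nonidet P-40, 0.01% BSA. Enzyme 15 nM, pre-exposed to compound 15 min; substrates then added and fluorescence change tracked over 30 min.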
JMJD2A Tudor inh: qHTS Assay for Inhibitors of JMJD2A-Tudor Domain; hit rate 4.4% among 390,000; Potency, µM (top dose mostly 114 µM), inactives show at the highest dose activity change, negative = inhibition, hits mostly inhibitors; Lysine-specific demethylase 4A (Homo sapiens), O75164; AlphaScreen JMJD2A-Tudor / H3K4me3 peptide binding; further: on the % scale 0 is the no-effect control and ±100 the full control effect; nearly all actives have a fitted effect of over 50% in size
Target sequence (O75164 whole entry, looked up, the tested form may be a part): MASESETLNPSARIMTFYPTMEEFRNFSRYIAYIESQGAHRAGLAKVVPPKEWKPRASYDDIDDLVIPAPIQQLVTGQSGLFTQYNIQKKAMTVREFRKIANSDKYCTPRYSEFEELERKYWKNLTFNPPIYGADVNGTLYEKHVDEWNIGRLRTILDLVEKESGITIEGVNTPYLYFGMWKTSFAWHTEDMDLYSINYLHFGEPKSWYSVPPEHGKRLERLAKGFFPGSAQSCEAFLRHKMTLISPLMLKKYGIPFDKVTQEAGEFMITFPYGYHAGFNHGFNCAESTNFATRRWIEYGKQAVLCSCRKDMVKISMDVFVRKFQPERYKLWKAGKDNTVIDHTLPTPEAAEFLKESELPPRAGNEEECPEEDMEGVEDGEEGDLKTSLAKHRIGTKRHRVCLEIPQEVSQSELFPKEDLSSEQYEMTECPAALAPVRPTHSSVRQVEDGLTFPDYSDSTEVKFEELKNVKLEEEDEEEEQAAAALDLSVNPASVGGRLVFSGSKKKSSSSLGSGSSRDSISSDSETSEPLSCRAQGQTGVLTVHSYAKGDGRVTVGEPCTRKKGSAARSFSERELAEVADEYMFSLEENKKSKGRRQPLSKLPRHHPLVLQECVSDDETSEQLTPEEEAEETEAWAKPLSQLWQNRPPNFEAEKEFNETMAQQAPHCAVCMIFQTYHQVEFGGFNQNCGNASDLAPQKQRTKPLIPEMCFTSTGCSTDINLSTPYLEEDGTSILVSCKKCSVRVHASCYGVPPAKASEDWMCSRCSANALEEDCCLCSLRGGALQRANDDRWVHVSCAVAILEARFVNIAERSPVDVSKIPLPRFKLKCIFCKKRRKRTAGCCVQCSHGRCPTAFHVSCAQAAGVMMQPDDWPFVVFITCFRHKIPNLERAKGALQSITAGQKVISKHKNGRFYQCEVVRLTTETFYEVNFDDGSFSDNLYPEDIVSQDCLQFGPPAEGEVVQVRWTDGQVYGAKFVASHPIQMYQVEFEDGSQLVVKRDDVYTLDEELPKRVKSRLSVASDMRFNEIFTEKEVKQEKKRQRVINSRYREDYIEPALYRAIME
L3MBTL1 block: qHTS Assay for the Inhibitors of L3MBTL1; Lethal(3)malignant brain tumor-like protein 1 (Homo sapiens), Q9Y468; AlphaScreen L3MBTL1–H3K9me1 peptide binding; Potency, µM (top dose mostly 57.1 µM), for inactives: at the highest dose activity, negative = inhibition, hits mostly inhibitors; hit rate 0.66% among 230,000; AID 485360, 2010; further: on the % scale 0 is the no-effect control and ±100 the full control effect; nearly all actives have a fitted effect of over 60% in size
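First, the protein-peptide complex forms for 30 min at room temperature (L3MBTL1 50 nM, biotinylated H3K9me1 peptide 75 nM). Next, compounds are pin-transferred and incubated 30 min. Finally, AlphaScreen beads are added and read after 30 min.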
G9a block: qHTS Assay for Inhibitors of Histone Lysine Methyltransferase G9a. hit rate 8.8% among 350,000. Histone-lysine N-methyltransferase EHMT2 (Homo sapiens), Q96KQ7. AID 504332, 2011. Potency, µM (series often up to 102 µM), without a hit: at the highest dose activity, negative = inhibition, actives largely listed as inhibitors. G9a H3K9 monomethylation, AlphaScreen, 2 h; further: on the % scale 0 is the no-effect control and ±100 the full control effect; nearly all actives have a fitted effect of over 75% in size
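G9a (20 nM) was preincubated 15 min with compound, then reacted 2 h at room temperature with 500 nM biotin-H3K9 peptide and 20 µM SAM. Monomethyl-H3K9 detected by AlphaScreen using anti-H3K9me1 antibody.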
BAZ2B inh: qHTS Assay for Inhibitors of BAZ2B; Bromodomain adjacent to zinc finger domain protein 2B (Homo sapiens), Q9UIF8; AlphaScreen BAZ2B-H3K14Ac peptide displacement; Potency, µM (top dose mostly 114 µM), without a hit: at the highest dose activity change, negative = inhibition, actives largely listed as inhibitors; hit rate 4.4% among 360,000; AID 504333, 2011; further: on the % scale 0 is the no-effect control and ±100 the full control effect; nearly all actives have a fitted effect of over 60% in size
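Protein-peptide AlphaScreen: BAZ2B 50 nM, b-H3K14Ac 50 nM, 1x PBS pH 7.4 + 0.01% Tween-20. Preincubation 30 min RT; cpd 30 min RT (top 110 uM); beads 20 min RT, light-protected.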
Numbers without * were called inactive; ! = not active in a repeat; [ ] = another dose, or the depositor's remark. An excerpt weighted towards active compounds, which were near 12% of everything screened. The call rests on the fitted dose curve; in most records, active means well fitted curve in the direction sought with a large enough effect; inconclusive means small, poorly fitted or top-dose-only effect, or another doubt; inactive means no such curve, though single readings can be large; an effect the other way counts as inactive or inconclusive. Potency means the concentration at half of the fitted maximal effect.

Screening O=C(NNc1nc2cc3c(cc2s1)OCO3)c1cccc(F)c1 returned HP1b chromo inh 32%, Sfp PPTase inh 28µM*, JMJD2A Tudor inh -15%, L3MBTL1 block -14%, G9a block 8.9µM* and BAZ2B inh -5%.
Screening Cc1ccc(C(=O)CC2(O)C(=O)N(Cc3ccccc3)c3ccccc32)c(C)c1 (centres undefined) returned HP1b chromo inh inconclusive, JMJD2A Tudor inh 40µM*, G9a block 2.2µM* and BAZ2B inh 10µM*.
Screening CC(C)(C)NNC(=S)Nc1cccc(C(F)(F)F)c1 returned HP1b chromo inh -2%, Sfp PPTase inh 13%, JMJD2A Tudor inh -17%, G9a block 9% and BAZ2B inh -1%.
OCCNc1ncnc2c1c(-c1ccccc1)c(-c1ccccc1)n2Cc1ccco1 was read as HP1b chromo inh -12%, Sfp PPTase inh -27%, JMJD2A Tudor inh 56µM*, G9a block 18µM* and BAZ2B inh 50µM*.
For CCCCC(=O)NCc1ccc2c(c1)cc(C)n2C the results were HP1b chromo inh 8%, Sfp PPTase inh -10%, JMJD2A Tudor inh -23%, L3MBTL1 block -10%, G9a block 8%[59 µM] and BAZ2B inh -6%.
`Cc1ccccc1Nc1c(-c2ccccc2O)nc2sccn12` gave HP1b chromo inh 24%, JMJD2A Tudor inh inconclusive, G9a block -5%[59 µM] and BAZ2B inh inconclusive.
Screening Cc1ccc(/C=N/N2CCCCC2)o1 returned HP1b chromo inh 2%, Sfp PPTase inh -42%, JMJD2A Tudor inh -7%, G9a block inconclusive and BAZ2B inh -16%.
`CCCCCCNc1c([N+](=O)[O-])cc(C)cc1[N+](=O)[O-]` gave HP1b chromo inh 8.9µM* and JMJD2A Tudor inh 13µM*.
O=C(Cn1c(=O)n(Cc2nc(-c3ccccc3)no2)c(=O)c2ccccc21)Nc1cccc(C(F)(F)F)c1 was read as HP1b chromo inh 36%, JMJD2A Tudor inh 1%, G9a block inconclusive and BAZ2B inh -12%.
`O=C(Nc1ccc(C(F)(F)F)cc1)C1CCCN(c2cnccn2)C1` (centres undefined) gave HP1b chromo inh 23%, JMJD2A Tudor inh -20%, G9a block -5%[59 µM] and BAZ2B inh -18%.
Screening O=C(COC(=O)CNC(=O)c1ccc(Cl)cc1Cl)NCc1ccco1 returned HP1b chromo inh 9%, JMJD2A Tudor inh 3%, L3MBTL1 block 0%, G9a block 2% and BAZ2B inh 6%.
Screening O=C(NC1CC(=O)N(c2ccc(F)cc2)C1)c1ccc(S(=O)(=O)N2CCOCC2)cc1 (centres undefined) returned HP1b chromo inh 33%, JMJD2A Tudor inh -7%, G9a block 4%[59 µM] and BAZ2B inh -1%.
Screening O=C(C[n+]1cc(-c2ccccc2)n2c1CCC2)Nc1nc(-c2ccccc2)cs1 returned HP1b chromo inh 6%, Sfp PPTase inh 56µM*, JMJD2A Tudor inh -33%, L3MBTL1 block -9%, G9a block inconclusive and BAZ2B inh -33%.
`Nc1ccc(OC(=O)Nc2ccc(O)cc2)cc1` gave HP1b chromo inh -3%, Sfp PPTase inh -12%, JMJD2A Tudor inh inconclusive, G9a block inconclusive and BAZ2B inh -8%.
For C=CCN1CCN(c2nc3ccccc3nc2C#N)CC1 the results were Sfp PPTase inh 56µM*! and G9a block 26%[59 µM].
Cc1ccc2c(c1)C(=O)c1c(C(=O)O)cccc1-2 was read as HP1b chromo inh -14%, Sfp PPTase inh 27%, JMJD2A Tudor inh -18%[11.4 µM], L3MBTL1 block -14%, G9a block -32% and BAZ2B inh -13%.

Bioassay records from PubChem BioAssay.
